Data reported in PubChem BioAssay AID431 (Sanford-Burnham Center for Chemical Genomics, 2006).
Among all 63,000 compounds or so, about 1,100 (1.7%) were called active. Shown is part of a subset that was picked to be rich in actives. Potency and affinity values are given separately. Values without a mark were called inactive.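 How the source made its calls: active means compounds whose percent cytotoxicity in the single-dose primary screen, scaled between solvent and toxic-drug controls, exceeds 50; inactive means the rest.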

Experiment: cytotoxicity in KRAS-transformed pancreatic duct cells, primary screen, cell-based, fluorescence, HTS (AID 431);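 further: 0% = DMSO solvent wells and 100% = doxorubicin-treated wells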
Details: HPDE-C7K KRASV12 cells, Alamar Blue viability, 48 h; at 10 µM; hits give high values

SMILES	cytotoxicity
CCCCn1nnnc1SCC(=O)Nc1ccc(C)cc1	-4.8%
CC(C)Cc1cc(C(=O)O)n[nH]1	9.9%
Cc1nnc2n1N=CC=C(c1ccccc1)S2	62% (active)
Cc1ccc2[nH]c(=O)c(CN(Cc3ccc4c(c3)OCO4)Cc3nnnn3C3CCCC3)cc2c1	-0.4%
CCc1c(C)c(C#N)c2nc3ccccc3n2c1N(C)C	10.9%
O/N=C(/Cc1ccccn1)c1ccccc1	-1.3%
COc1ccc2nc3sc(C(=O)NCc4cccs4)c(N)c3cc2c1	5.5%
CCCCN(Cc1ccccc1)c1ncnc2nc[nH]c12	6.8%
O=c1c2ccccc2nc(SCc2ccccc2)n1Cc1ccco1	-7%
Cc1nc(SCC(=O)N2CCCc3ccccc32)c2oc3ccccc3c2n1	-19.9%
CCOc1ccc(NS(=O)(=O)c2cc(Cl)ccc2OC)cc1	-5.4%
CCC(c1nnnn1C1CCCCC1)N(Cc1ccco1)Cc1cc2ccc(OC)cc2[nH]c1=O (configuration not stated)	64.5% (active)
COc1ccc(CCNc2nnc(Sc3nnnn3-c3ccccc3)s2)cc1OC	68.8% (active)
O=C(NCCCN1CCN(CCCNC(=O)c2ccccc2F)CC1)c1ccccc1F	-23.8%
COc1cccc(Oc2cn[nH]c2-c2ccc(O)cc2O)c1	43.9%
O=C(Nc1nc2ccccc2[nH]1)c1ccc(F)cc1	-12%
CCOC(=O)NC(Nc1ncccn1)(C(F)(F)F)C(F)(F)F	-17.3%
Cc1onc(-c2ccccc2Cl)c1C(=O)NCc1ccc(S(N)(=O)=O)cc1	-0.7%
COCc1nnc(NC(=O)c2ccc(S(=O)(=O)N(C)c3ccccc3)cc2)o1	36.3%
O=C(C1CCN(S(=O)(=O)c2cccc3cccnc23)CC1)N1CCN(C2CCCCC2)CC1	8.4%
O=C(NCC1CCCO1)C1C2C=CC3(CN(Cc4cccs4)C(=O)C13)O2 (configuration not stated)	-19.1%

SMILES	cytotoxicity
CN1C(=O)CSc2ccc(NC(=O)Nc3ccccn3)cc21	-13.1%
CCC(CC)C1C(C#N)=C(N)Oc2n[nH]c(C)c21 (configuration not stated)	56.7% (active)
O=c1c2ccccc2nc(-c2ccccc2)n1CCCn1ccnc1	-22.7%
Cc1ccc(C2CC(=O)NC(SCc3ccccc3)=C2C#N)o1 (configuration not stated)	9%
C=C(C)COc1ccc(-c2[nH]ncc2-c2ccc(OC)c(OC)c2)c(O)c1	4.1%
CC(C)CC(=O)Nc1cccc(-c2cn3ccsc3n2)c1	11.7%
COc1ccc(C2=NOC(Cn3c(Cc4ccc(Cl)cc4)nc4c3c(=O)n(C)c(=O)n4C)C2)cc1 (configuration not stated)	1.7%
COc1ccc(NC(=O)N2CCn3c2nc2ccccc23)cc1	-17.6%
CCCn1nc(CC(=O)O)c2ccccc2c1=O	0.6%
O=C1c2ccccc2-c2onc3ccc(NCCCn4ccnc4)c1c23	27.5%
CN(C)/C=C1\C(=O)c2ccc(N(C)C)nc2CC1c1ccccc1 (configuration not stated)	59.9% (active)
Cc1ccc2c(c1)N(C(C)C(=O)NCCc1ccccc1)C(=O)CO2 (configuration not stated)	-4.9%
CCC(CC)C(=O)Nc1cccc(C(=O)NCc2ccco2)c1	-2.1%
O=C(CSc1nnc(CCc2nc3ccccc3[nH]2)n1-c1ccccc1)NCc1ccco1	-22.8%
CCOC(=O)c1[nH]c(C)c(C(=O)N2CCc3ccccc32)c1C	57.6% (active)
O=C(CN1CCN(c2ccccn2)CC1)N1c2ccccc2Sc2ccc(C(F)(F)F)cc21	17%
CCOC(=O)c1c(C)n(CC(O)c2ccccc2)c2ccc(O)cc12 (configuration not stated)	-7.5%
O=C1CC(N2CCN(c3nc4ccccc4s3)CC2)C(=O)N1Cc1cccs1 (configuration not stated)	5.6%
CCOc1ccccc1NC(=O)CN(c1ccc(OC)cc1)S(=O)(=O)c1c(C)noc1C	52.8% (active)
Cc1cc2n(n1)C(c1ccc(N(C)C)cc1)Nc1ccccc1-2 (configuration not stated)	23.5%
Cc1cc(=O)[nH]c(SCC(=O)N2CCN(C(c3ccccc3)c3ccccc3)CC2)n1	-3.1%

SMILES	cytotoxicity
Cc1ccc2[nH]c3c(c2c1)CCC3=O	-12.2%
Fc1ccc2[nH]c3c(N4CCN(c5ccccc5)CC4)ncnc3c2c1	-3.9%
OC(Cn1ccnc1)c1ccc(Cl)cc1Cl (configuration not stated)	0.4%
CCOC(=O)c1[nH]c2c(c1C)C(=O)CC(c1ccc(OCC)c(OC)c1)C2 (configuration not stated)	-1.2%
O=C(Cn1nnc(-c2ccccc2F)n1)Nc1ccc(S(=O)(=O)NC2CCCC2)cc1	-26.3%
O=C(Nc1ccc(S(=O)(=O)NCCc2ccccc2)cc1)c1ccc(Br)o1	15.9%
CCN(CC)c1ccc2cc(NC(=O)CCC(=O)O)c(=O)oc2c1	15.5%
Fc1cccc2sc(Nc3nnc(-c4ccccc4)o3)nc12	44.8%
Nc1nc(-c2ccccc2)cc(C(F)(F)F)n1	-1.4%
COC(=O)c1cccc(NC(=O)CSc2nnc(COc3ccccc3)n2C)c1	8.3%
Cc1cc(OCc2nn[nH]n2)c2c(C)c(Cc3ccccc3)c(=O)oc2c1	13.7%
CCN1CCN(c2ncc3c(n2)CC(c2cc(OC)c(OC)c(OC)c2)CC3=O)CC1 (configuration not stated)	62.1% (active)
COc1cccc(-c2cc(C(=O)N3CCN(C(c4ccccc4)c4ccccc4)CC3)no2)c1	-8.3%
COc1ccc(CNC(=O)Cc2ccc(OC)c(S(=O)(=O)N3CCOCC3)c2)cc1	3.6%
O=c1[nH]c(=O)n([C@H]2C[C@H](O)[C@@H](CO)O2)cc1F	55.6% (active)
N#CC1=C(N)n2c(s/c(=C\c3ccco3)c2=O)=C(C#N)C1c1ccco1 (configuration not stated)	5.8%
CC(C)Sc1ncnc2c1oc1ccccc12	-7.4%
CC(=O)c1ccc(NC(=O)c2noc3c2CCCCC3)cc1	16.4%
O=C(NC1CCCCC1)n1c(=O)oc2ccccc21	-35.5%
CC1(C)Cc2c(c(N3CCCC3)nc3sc4c(N5CCN(CCO)CC5)ncnc4c23)CO1	67.8% (active)
